In the library only some 4.7% were active in any assay of this set; here they are far more common.
TRHR PAM: allosteric enhancers of human TRH receptor; P34981; TRHR cells, fluo-8 calcium fluorescence, EC20 TRH enhancement; enhancement, % at 2 µM; hit rate 0.66% among 360,000; in the data active = enhancement above about 30%
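TRHR-expressing cells loaded with fluo-8 calcium dye were read kinetically (ex 480/em 530) during compound addition, then stimulated with an EC20 of TRH (10 nM final). Enhancement of the Gq-mediated intracellular calcium response was scored.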
D1 potentiator: enhances dopamine response at the human D1 receptor; HEK293 TREx D1 cells, calcium flux, dopamine EC20 potentiation; potentiation, % at 10 µM; hit rate 0.036% among 360,000; AID 504651; in the data active = potentiation above about 30%
Target sequence (P21728 whole entry, looked up): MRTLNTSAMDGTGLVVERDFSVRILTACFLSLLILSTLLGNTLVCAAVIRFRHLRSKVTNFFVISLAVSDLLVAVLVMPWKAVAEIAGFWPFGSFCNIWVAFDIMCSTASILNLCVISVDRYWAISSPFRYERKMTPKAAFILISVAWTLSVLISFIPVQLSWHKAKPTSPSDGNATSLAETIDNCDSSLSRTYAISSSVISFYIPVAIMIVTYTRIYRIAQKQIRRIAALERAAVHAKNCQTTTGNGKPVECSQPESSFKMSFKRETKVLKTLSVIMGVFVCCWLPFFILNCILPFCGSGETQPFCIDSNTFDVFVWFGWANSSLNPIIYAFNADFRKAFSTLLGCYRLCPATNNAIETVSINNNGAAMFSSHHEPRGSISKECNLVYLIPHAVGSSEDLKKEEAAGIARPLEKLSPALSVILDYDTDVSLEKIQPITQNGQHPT
TRHR agonist: TRH receptor (human) agonism; activation, % at 2 µM; TRHR cells, calcium flux fluo-8, FDSS agonist mode; hit rate 0.18% among 360,000
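TRHR-expressing cells, plated overnight in medium with 10% serum, were loaded with fluo-8 calcium dye at room temperature. After a 10 s baseline, library compound was pin-added and calcium release was recorded kinetically (ex 480/em 530) as agonist response.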
D1 antagonist: blocks dopamine activation of the human D1 receptor. activity change, negative = inhibition, % at 10 µM. hit rate 3.2% among 360,000. P21728. HEK293 TREx D1 cells, calcium flux, dopamine EC80; active compounds read low; in the data active = activity change below about -30%
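Cells carrying a force-coupled, tetracycline-inducible human D1 receptor report calcium flux. Each well gets a 10 s baseline, compound with 180 s monitoring, then an EC80 dopamine stimulus with a second 180 s kinetic read.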
D1 ag: human D1 receptor agonism | activation, % at 2 µM | AID 504660 | hit rate 1% among 360,000 | P21728 | HEK293 T-REx D1 cells, calcium flux, agonist mode
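Agonism was scored from calcium flux recorded over 180 s (1 read/s) after pintool compound addition, following a 10-cycle baseline. Cells were inducible force-coupled HEK293 TREx D1, plated overnight at 30 C and loaded with no-wash calcium dye.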
Of the large screens only hits and unclear results are named; the others gave an inactive call; ! = repeats disagree. Rule as the data show it, unless noted: active = activation above about 30%; inactive = the rest.

O=c1oc2c(CN3CCCCCC3)c(O)ccc2cc1-c1nc2ccccc2[nH]1	D1 ag 240.7
COc1cc(CNn2cnnc2)ccc1OCC(=O)NC(C)(C)C	D1 antagonist -79
COc1ccc(C(=O)Oc2ccc3ccc(=O)oc3c2)cc1OC	none
O=C(CN1CCN(C(=O)C2COc3ccccc3O2)CC1)Nc1ccccc1 (stereo not given)	D1 antagonist -33
O=C(c1ccccc1)N1N=C(c2ccccc2)CC1c1cccs1 (stereo not given)	D1 antagonist -67
CCOC(=O)c1c(S(=O)(=O)NCC(=O)Nc2ccc(C(C)=O)cc2)c(C)n(C)c1C	none
CCc1ccccc1NC(=O)Cn1nnc(-c2nc(-c3ccncc3)no2)c1N	none
COc1cccc2cc(-c3nnc(SCC(=O)Nc4ccc(NC(C)=O)cc4)n3C)oc12	D1 antagonist -57
COc1ccc(C2NC(C(=O)O)Cc3c2[nH]c2ccccc32)cc1CN1CCN(c2ccc(F)cc2)CC1 (stereo not given)	D1 antagonist -48
COc1ccc(/C=N/NC(=O)c2cc(OC)c(OC)c(OC)c2)cc1CN1CCc2cc(OC)c(OC)cc2C1C (stereo not given)	none
CCCCCCSc1ccc(-c2nc3ccc(C)cn3c2NCc2ccccc2)cc1OC	none
CC(=O)Nc1cccc(NC(=O)CSc2cn(CC(=O)N3CCCCCC3)c3ccccc23)c1	none
CCCNc1ncnc2nc[nH]c12	none
COc1ccc(C(CNC(=O)CNC(=O)c2cccc(Cl)c2)N2CCCC2)cc1 (stereo not given)	D1 antagonist -37 (no result: D1 potentiator)
COc1ccc(CN2CCN(c3ccc(F)cc3)CC2)c(OC)c1OC	none
CCCN1C(C(=O)c2ccccc2)=C(OC(=O)c2ccc(F)cc2)c2ccccc2S1(=O)=O	none
Cc1ccc2nc3n(c(=O)c2c1)-c1cc(Cl)ccc1C(=O)NC3Cc1ccccc1 (stereo not given)	D1 antagonist -38
COc1ccc(-c2noc(-c3ccc(C)cc3Cl)n2)cc1OC	none
CSc1ccc(C2c3c(oc4cc(C)cc(C)c4c3=O)C(=O)N2Cc2ccco2)cc1 (stereo not given)	none
COc1cccc(NC(=O)CN2C(=O)CC(c3ccco3)Sc3ccccc32)c1 (stereo not given)	none
Cc1cccc(NC(=O)CSc2nc(=O)n(CCN3CCOCC3)c3c2CCC3)c1C	none (no result: D1 antagonist)
CCCc1cc(=O)[nH]c(Nc2ccc(C)c(O)c2)n1	none
COc1ccc(C(=O)Nc2cccc(-c3cn4ccsc4n3)c2)c(OC)c1	none
CSc1oc(-c2ccc(F)cc2)nc1S(=O)(=O)c1ccc(F)cc1	none
O=S(=O)(Nc1ccc(F)c(Cl)c1)c1ccc(Br)s1	none
Cc1noc(C)c1COC(=O)c1cccnc1Cl	D1 antagonist -34
CCN(CCN(C)C)C(=O)Cn1ncc2c1-c1cc(C)ccc1OC2	D1 antagonist -33
Cc1cc(Br)ccc1NC(=O)CCNS(=O)(=O)c1cccc2nonc12	none
COc1ccccc1N1CCN(Cc2cc3c(cc2O)OCO3)CC1	D1 antagonist -36.8
CCN1CCN(Cc2oc(CO)cc(=O)c2O)CC1	none
CC(=O)c1ccc(N2CCN(C(=S)Nc3ccc(Oc4ccccc4)cc3)CC2)cc1	D1 antagonist -33
O=C(c1cccn1-c1nnc(N2CCCC2)s1)N1CCN(c2ccc(Cl)cc2)CC1	none
CCN(CC)S(=O)(=O)c1ccc2c(c1)[nH]c(=S)n2CC	TRHR PAM 38
c1ccc(-c2nc(N3CCNCC3)nc3ccccc23)cc1	D1 ag 34
CCc1ccccc1NC(=O)c1cc(S(=O)(=O)N2CCc3ccccc32)cn1C	none
CC(=O)c1cccc(NC(=O)c2sc(-n3nc(C)c(Cc4ccccc4)c3C)nc2C)c1	none
Cc1ccc(CN2C(=O)N(c3ccc(F)cc3)C(=O)C2CC(=O)Nc2ccc(Cl)cc2)cc1 (stereo not given)	none
Cc1cc(=O)n(CC(=O)N2CCN(c3ccc(F)cc3)CC2)c2c1c(C)nn2C	none
COc1ccc(NC(=O)CSc2ncccc2C(=O)OC(C)C)cc1OC	D1 antagonist -37
O=C(c1ccc2c(c1)N(Cc1ccccc1)C(=O)c1ccccc1S2(=O)=O)N1CCN(Cc2ccccc2)CC1	none
COc1cc2c(cc1NC(=O)c1ccccc1C)n(C)c(=O)n2C	none
COc1ccc2cc(C(C)C(=O)OC(C)C)ccc2c1 (stereo not given)	D1 antagonist -37
COc1ccc(-c2cc(C(=O)NCCc3ccccc3)c3c(-c4ccccc4)[nH]nc3n2)cc1OC	none
O=S(=O)(c1ccc2ccccc2c1)n1nc(-c2ccco2)nc1NCc1cccc(Cl)c1	D1 antagonist -41.6
O=C(O)c1cc(S(=O)(=O)Nc2ccc(N3CCCCC3)cc2)ccc1Cl	none
Cc1cc2c(n1-c1ccc(C(=O)NCCc3ccc(Cl)cc3)cc1)CCC(C)C2 (stereo not given)	TRHR PAM 31.0
CCCCCN1CC(=O)N2Cc3[nH]c4ccccc4c3C[C@H]2C1=O	none
CCOC(=O)c1nnn(CC(=O)NC(=O)Nc2ccc(F)cc2)c1C(=O)OCC	D1 ag 42!
COc1ccc(/C=C(\NC(=O)c2ccccc2)C(=O)NCc2ccco2)cc1	D1 antagonist -30.7
CN1CCCC1CCNS(=O)(=O)c1ccc(Br)cc1 (stereo not given)	D1 antagonist -33
Cc1cc(=O)oc2cc(NS(=O)(=O)c3ccccc3)ccc12	D1 antagonist -95
COc1cccc(C(CNc2ccc(S(=O)(=O)N3CCN(C)CC3)cc2[N+](=O)[O-])N(C)C)c1 (stereo not given)	none
CCCc1cc(C(=O)OC)c(NC(=O)CCCC(=O)O)s1	TRHR PAM 36
CN(C)S(=O)(=O)c1cccc(NC(=S)N/N=C/c2cc(Br)ccc2O)c1	D1 ag 47
CCC(CC)C(=O)Nc1c2c(nn1-c1ccc(OC)cc1)CS(=O)(=O)C2	none
COc1ccc(-c2ccc(CNc3ccc4[nH]c(=O)[nH]c4c3)o2)cc1Cl	D1 antagonist -52
COc1cc(-c2cc(-c3ccc(F)cc3)nc(N)c2C#N)ccc1O	D1 antagonist -43.7
O=C(c1ccccc1)N1N=C(c2ccccc2)CC1c1ccccc1O (stereo not given)	none
COc1cc(C(=O)Oc2ccccc2)ccc1OCc1c(C)noc1C	D1 antagonist -37
Cc1ccc(NC(=O)CCCn2c(=O)c3cccn3c3ccccc32)c(C)c1	none
CC(C)(C)c1ccc(-c2noc(CCC(N)=O)n2)cc1	D1 antagonist -39.8
CCOC(=O)C1=C(CN2CCN(c3cc(C)ccc3C)CC2)NC(=O)NC1c1ccccc1 (stereo not given)	none
O=C(Nc1cccc(C(F)(F)F)c1)c1cc2nc(-c3ccccc3)cc(C(F)(F)F)n2n1	none
CCOc1ccc(C(=O)N2CCc3ccccc32)cc1	none
COc1ccc(/C=N/Nc2ccc([N+](=O)[O-])cc2)cc1O	D1 ag 31

Bioassay records (PubChem)
